Bioassay records: PubChem BioAssay, National Center for Advancing Translational Sciences (NCATS)
Sm TGR block: qHTS Assay for the Inhibitors of Schistosoma Mansoni Peroxiredoxins; Schistosoma mansoni thioredoxin glutathione reductase (TGR), Q962Y6; purified TGR, DTNB reduction, TNB absorbance 405 nm; Potency, µM (highest dose often 114 µM), inactives show top-dose activity change, negative = inhibition, hits mostly inhibitors; hit rate 3% among 360,000; also: % is scaled to controls: 0 for no effect and ±100 for the full control effect; nearly all actives have a fitted effect of over 60% in size
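TGR 20 nM + NADPH 100 uM (dispensed conc.), cpd preinc 15 min RT; start with NADPH (500 uM addition) then DTNB (15 mM addition). Kinetic TNB absorbance, 405 nm filter. Four-parameter Hill fit across titration.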
LmPK inh: qHTS Assay for Inhibitors of Leishmania Mexicana Pyruvate Kinase (LmPK). Q27686. purified LmPK, Kinase-Glo ATP luminescence, 1 h. Potency, µM (highest dose often 57.5 µM), for inactives: at the top dose activity change, negative = inhibition, usual class: inhibitors. hit rate 0.37% among 290,000. AID 1721, 2009; also: % is scaled to controls: 0 for no effect and ±100 for the full control effect
Target sequence (Q27686 whole entry, looked up): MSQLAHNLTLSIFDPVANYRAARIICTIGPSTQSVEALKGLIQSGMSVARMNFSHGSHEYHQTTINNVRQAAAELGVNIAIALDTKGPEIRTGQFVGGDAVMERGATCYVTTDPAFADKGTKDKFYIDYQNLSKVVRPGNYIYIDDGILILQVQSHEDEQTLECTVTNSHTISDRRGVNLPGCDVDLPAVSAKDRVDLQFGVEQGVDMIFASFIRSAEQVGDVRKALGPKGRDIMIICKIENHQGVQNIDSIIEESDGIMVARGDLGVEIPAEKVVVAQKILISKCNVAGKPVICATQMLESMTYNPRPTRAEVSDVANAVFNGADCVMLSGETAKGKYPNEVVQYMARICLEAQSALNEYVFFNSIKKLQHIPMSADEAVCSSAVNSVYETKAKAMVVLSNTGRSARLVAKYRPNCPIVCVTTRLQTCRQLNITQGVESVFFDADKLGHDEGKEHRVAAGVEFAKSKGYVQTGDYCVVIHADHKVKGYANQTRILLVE
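In 50 mM imidazole pH 7.2 with 7 mM MgCl2, LmPK (0.1 nM) turned over PEP (0.5 mM) and ADP (0.1 mM) for 1 h at room temperature. Luciferase read-out of ATP.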
SARS PLpro yeast: qHTS of Yeast-based Assay for SARS-CoV PLP; S. cerevisiae expressing SARS-CoV PLpro, growth rescue; Potency, µM (top dose mostly 32.9 µM), without a hit: at the top dose activity, positive = growth rescue, usual class: activators; hit rate 0.19% among 330,000; AID 485353, 2010; calls by dose curve; also: 0% is about no effect; nearly all actives have a fitted effect of over 55% in size
RE007 growth inh: qHTS Assay for Inhibitors of the HIV-1 protein Vpr; S. pombe RE007 Vpr strain, BacTiter-Glo ATP luminescence, 24 h; Potency, µM (highest dose often 92.2 µM), for the others: at the top dose activity change, negative = less growth, most hits filed as inhibitors; hit rate 0.21% among 360,000; AID 651644, 2012; active = well fitted falling curve with a large enough effect; inconclusive = small, poorly fitted or top-dose-only effect; inactive = no such curve, though single readings can be large or run the other way; also: % is scaled to controls: 0 for no effect and ±100 for the full control effect; nearly all actives have a fitted effect of over 50% in size
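Fission yeast RE007 carrying one integrated HIV-1 vpr copy, seeded at OD 0.01 in PMG+AL medium with 23 nL pinned compound. Grown 24 h at 30 degrees; viability read by BacTiter-Glo luminescence after 5 min.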
Tb PYK inh: qHTS of Trypanosoma Brucei Inhibitors; pyruvate kinase (Trypanosoma brucei), Q57TT1; TbPYK enzyme, Kinase-Glo Plus ATP luminescence, 45 min; Potency, µM (highest dose often 76.8 µM), for the others: at the highest dose activity, negative = inhibition, most hits filed as inhibitors; hit rate 0.12% among 410,000; also: % is scaled to controls: 0 for no effect and ±100 for the full control effect; nearly all actives have a fitted effect of over 50% in size
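Screened from lowest to highest concentration, compounds were pinned into TbPYK/substrate mixtures, and ADP (130 uM final) was added. Plates sat at room temperature for 45 min prior to Kinase-Glo Plus detection by luminescence.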
NS1 inh: qHTS Assay for Inhibitors of Influenza NS1 Protein Function; AID 2326, 2010; Potency, µM (series often up to 46.1 µM), for inactives: at the highest dose activity, positive = more growth; hit rate 0.4% among 270,000; calls by dose curve; also: actives are rising curves; nearly all actives have a fitted effect of over 50% in size
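Read-out: OD600 growth recovery of NS1-expressing budding yeast. Cells grown overnight at 30C in -URA glucose medium, washed, resuspended and diluted 1:100 in 2% galactose assay medium, pH 6.0. Same strain lacking NS1 served as positive control.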
An asterisk follows results filed as active. An excerpt weighted towards active compounds, which were near 3.3% of everything screened. Unless noted, calls follow the shape of the dose curve; as a rule, active = well fitted curve in the direction sought with a large enough effect; inconclusive = small, poorly fitted or top-dose-only effect, or another doubt; inactive = no such curve, though single readings can be large; an effect the other way counts as inactive or inconclusive. Potency is read from the fitted curve at half-maximal effect.

Results for CC(C)OC(=O)C(C(=O)OC(C)C)=C1SC=CS1 ?
Tb PYK inh: -9%

What do the screens show for `O=C(Nc1ncccn1)c1ccc([N+](=O)[O-])o1`?
Sm TGR block: inconclusive; LmPK inh: -4%; SARS PLpro yeast: 0%; RE007 growth inh: -12%; Tb PYK inh: -12%

Results for S=c1[nH]nc(-c2cc(-c3ccco3)[nH]n2)n1-c1ccccc1 ?
Sm TGR block: -15%; LmPK inh: 13µM*; SARS PLpro yeast: 5%; RE007 growth inh: 22%; Tb PYK inh: inconclusive; NS1 inh: -36%

How did COC(=O)Cc1c[nH]c2cccc(OCC(O)CN(Cc3ccc([N+](=O)[O-])cc3)C(C)(C)C)c12 (configuration not stated) do in these assays?
Sm TGR block: 0%; LmPK inh: -1%; SARS PLpro yeast: -4%; RE007 growth inh: -4%; Tb PYK inh: 6%; NS1 inh: -9%

What do the screens show for `Cc1ccc(NC(=S)NC(C)(C)C)c([N+](=O)[O-])c1`?
Sm TGR block: -7%; LmPK inh: 2%; SARS PLpro yeast: 2%; RE007 growth inh: -11%; Tb PYK inh: -4%; NS1 inh: -5%

Results for COc1cc([N+](=O)[O-])ccc1NC(=O)N1CCCCCC1 ?
Sm TGR block: 32µM*; LmPK inh: -12%; SARS PLpro yeast: -3%; RE007 growth inh: -17%; Tb PYK inh: 7%; NS1 inh: 10%

What do the screens show for `COc1ccc(N2CCN(C(=O)CN3C(=O)COc4ccc(S(=O)(=O)N5CCC(C)CC5)cc43)CC2)cc1`?
Sm TGR block: -10%; Tb PYK inh: 2%

Results for CN1C(=O)C(=Cc2cn(CC#N)c3ccccc23)C(=O)N(C)C1=O ?
Sm TGR block: -12%; LmPK inh: 0%; SARS PLpro yeast: 0%; RE007 growth inh: -1%; Tb PYK inh: -2%; NS1 inh: 1%

What do the screens show for `CC(C)(C)c1cc(-c2n[nH]c(=S)n2-c2ccccc2F)n[nH]1`?
Sm TGR block: 2%; LmPK inh: 14µM*; SARS PLpro yeast: -1%; RE007 growth inh: -12%; Tb PYK inh: inconclusive; NS1 inh: 4%

What do the screens show for `COc1nc2ccccc2nc1CCC(=O)O`?
Sm TGR block: 0.1µM*; LmPK inh: -9%; SARS PLpro yeast: 0%; RE007 growth inh: 10%; Tb PYK inh: -3%; NS1 inh: 4%

How did CC(C)CN(CC(C)C)C1=N/C(=C\c2ccco2)C(=O)N1c1ccccc1 do in these assays?
Sm TGR block: 6.3µM*; LmPK inh: 5%; SARS PLpro yeast: -2%; RE007 growth inh: -5%; Tb PYK inh: 2%; NS1 inh: 17%

Results for Cc1cc(Nc2ccc(O)cc2)n2c(nc3ccccc32)c1C#N ?
Sm TGR block: -7%; LmPK inh: 1%; SARS PLpro yeast: 2%; RE007 growth inh: 12%; Tb PYK inh: 4%; NS1 inh: 6%

Results for CCOC(=O)c1cccc(-c2ccc(C=O)o2)c1 ?
Sm TGR block: 50µM*; LmPK inh: 0%; SARS PLpro yeast: -34%; RE007 growth inh: 3%; Tb PYK inh: -12%; NS1 inh: -23%

How did CCC12CN3CC(C)(CN(C1)C3c1ccccc1C)C2=O (configuration not stated) do in these assays?
Sm TGR block: 1%; Tb PYK inh: 0%

Results for CCc1nc(SCC(=O)c2ccccc2)c2ccccc2n1 ?
Sm TGR block: 45µM*; LmPK inh: 3%; SARS PLpro yeast: -1%; RE007 growth inh: -13%; Tb PYK inh: -6%; NS1 inh: 1%

How did CC(C)(C)c1nc(S(=O)(=O)c2ccc(Cl)cc2)c(N2CCOCC2)o1 do in these assays?
Sm TGR block: 8.9µM*; LmPK inh: -7%; SARS PLpro yeast: -4%; RE007 growth inh: 0%; Tb PYK inh: -24%; NS1 inh: 0%
